# Compound activity from PubChem.
# ClpP mod: qHTS Assay for Activators of ClpP | Potency, µM (titrated, usually from 57.5 µM), for the others: at the highest dose activity change, negative = active | purified B. subtilis ClpP, FRET peptide cleavage, 20 min | hit rate 1.9% among 340,000; active means well fitted falling curve with a large enough effect; inconclusive means small, poorly fitted or top-dose-only effect; inactive means no such curve, though single readings can be large or run the other way; further: potency means the concentration at half of the fitted maximal effect; the source files actives as falling curves though it sought activators and does not explain the sign; nearly all actives have a fitted effect of over 65% in size
# Target sequence (P80244 whole entry, looked up): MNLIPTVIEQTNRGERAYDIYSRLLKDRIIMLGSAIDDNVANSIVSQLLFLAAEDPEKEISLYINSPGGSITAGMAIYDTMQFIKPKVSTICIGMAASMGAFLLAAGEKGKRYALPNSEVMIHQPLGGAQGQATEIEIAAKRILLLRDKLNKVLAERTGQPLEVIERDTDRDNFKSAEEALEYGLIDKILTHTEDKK
#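 Buffer: 100 mM Tris/HCl pH8, 100 mM KCl, 0.05% low protease BSA, 2.5% glycerol, 0.01% Tween-20. ClpP 10 microg/mL final; 20 min RT; delta FRET normalized to ADEP and DMSO controls.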
# DRD3 antagonist: qHTS of D3 Dopamine Receptor Antagonist: qHTS | D3R cells, DiscoveRx beta-arrestin luminescence, antagonist mode; active compounds read low | hit rate 2.5% among 360,000 | AID 652054, 2013 | max response, negative = inhibition, %; in the data active means max response below about -50%; inconclusive means no clear call, values can overlap the other calls; further: on the % scale 0 is the no-effect control and ±100 the full control effect
#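 Cells plated overnight at 1500 cells/well, then exposed to library compounds with dopamine controls for 90 minutes at 37 degrees C. DiscoveRx reagent added for 30–60 minutes at room temperature; luminescence read, quantitative HTS format.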
# HEK293 tox: qHTS of GLP-1 Receptor Inverse Agonists: Cytotox Screen. HEK293 cAMP-luciferase reporter cells, luminescence, 24 h. Potency, µM (titrated, usually from 38.3 µM), without a hit: top-dose activity change, negative = inhibition, usual class: inhibitors. hit rate 0.13% among 410,000. AID 624418, 2012;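 further: loss of luciferase light is scored as toxicity; potency means the concentration at half of the fitted maximal effect; on the % scale 0 is the no-effect control and ±100 the full control effect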
#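 Quantitative HTS format, 1536 wells, 200 cells/uL seeded. Compounds: 23 nL, 24 h, 37 °C. Detection: luciferase reagent, luminescence at 12 min RT; decreased signal taken as cytotoxic.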
# DRD3 agonist: qHTS of D3 Dopamine Receptor Agonist: qHTS | D(3) dopamine receptor (Homo sapiens), P35462 | D3R DiscoveRx beta-arrestin cells, luminescence, 90 min | max activation, % | hit rate 0.58% among 410,000 | AID 652048, 2013; in the data active means max activation above about 30%; further: 0% is about no effect
#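 Agonist-mode cell screen: cells plated at 1500/well and incubated overnight at 37 °C, then exposed to library compounds for 90 min at 37 °C. Detection reagent was added for 30–60 min at room temperature, and luminescence was read.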
# GLP1R ag: qHTS of GLP-1 Receptor Agonists | Glucagon-like peptide 1 receptor (Homo sapiens), P43220 | HEK293 GLP-1R CRE-luciferase, luminescence, 4-6 h; cells express a hypersensitive GLP-1R form | Potency, µM (titrated, usually from 45.6 µM), for inactives: at the top dose activation, usual class: activators | hit rate 0.007% among 380,000 | AID 624172, 2012; further: potency means the concentration at half of the fitted maximal effect; % of control where 0% means no effect
# Target sequence (P43220 whole entry, looked up): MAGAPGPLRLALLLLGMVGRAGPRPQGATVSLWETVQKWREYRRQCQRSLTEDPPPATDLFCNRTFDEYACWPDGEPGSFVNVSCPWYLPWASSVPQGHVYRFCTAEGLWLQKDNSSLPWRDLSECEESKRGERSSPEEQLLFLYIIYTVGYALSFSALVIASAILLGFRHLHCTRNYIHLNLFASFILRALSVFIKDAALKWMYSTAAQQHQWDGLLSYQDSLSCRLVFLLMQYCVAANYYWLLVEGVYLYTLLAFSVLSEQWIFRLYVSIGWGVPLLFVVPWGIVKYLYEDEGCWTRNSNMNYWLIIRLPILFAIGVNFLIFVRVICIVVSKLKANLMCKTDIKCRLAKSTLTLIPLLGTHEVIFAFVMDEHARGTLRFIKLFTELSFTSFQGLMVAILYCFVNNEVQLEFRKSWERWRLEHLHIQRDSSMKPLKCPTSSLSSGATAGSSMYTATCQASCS
# GLP-1R inv ag: qHTS of GLP-1 Receptor Inverse Agonists (Inhibition Mode); AID 624417, 2012; Potency, µM (titrated, usually from 38.3 µM), without a hit: at the highest dose activity change, negative = inhibition, hits mostly inhibitors; HEK293 GLP-1R CRE-luciferase, luminescence, 24 h; GLP-1R form is constitutively active; hit rate 1.6% among 410,000; further: potency means the concentration at half of the fitted maximal effect; on the % scale 0 is the no-effect control and ±100 the full control effect; nearly all actives have a fitted effect of over 55% in size
#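 GLP-1R inverse agonism mode: basal reporter luminescence in engineered HEK293 cells measured after one day of compound exposure at 37 deg C, with a 12 min room-temperature detection step.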
# * hit, by the source's call; ? = inconclusive; · = no result shown; ! = a repeat was not active. Sampled rows, rich in hits. Any-hit rate of the full collection: about 5.7%. Unless noted, the call rests on the fitted dose curve; in most records, active means well fitted curve in the direction sought with a large enough effect; inconclusive means small, poorly fitted or top-dose-only effect, or another doubt; inactive means no such curve, though single readings can be large; an effect the other way counts as inactive or inconclusive.
SMILES,ClpP mod,DRD3 antagonist,HEK293 tox,DRD3 agonist,GLP1R ag,GLP-1R inv ag
CC(C)Oc1ccc(C2CC(=O)N(Nc3ccc([N+](=O)[O-])cc3[N+](=O)[O-])C2=O)cc1 (stereo unspecified),1.5%,-50.5*,-7.9%,-20.7,-6.3%,17.7%
COc1ccc(NC(=O)C(=O)NNC(=O)c2cccs2)c(OC)c1,1.2%,-73.0*,-7.2%,-4.8,-11.5%,-0.4%
COc1ccc(/C=N\NC(=O)c2ccccc2Br)cc1COc1ccc(F)cc1,-16.2%,10.2,13.9%,2.8,-3.0%,21.0%
COc1ccc(-c2cc(N3CCCC3)n3ncnc3n2)cc1,-20.5%,19.7,-15.8%,-2.9,2.7%,24.8%
Cc1cc(C)c2c(=O)n(CC(=O)NCCCN3CCN(c4ccccc4F)CC3)sc2n1,-26.5%,-70.1*,?,7.8,-4.8%,?
Cc1ccc(-n2nc(C)c3c(C)cc(=O)[nH]c32)cc1,28.2µM*,27.1,0.7%,-0.3,0.2%,0.0%
O=C(CN1CCC(C(=O)c2ccc(F)cc2)CC1)Nc1ccc(F)cc1,-1.8%,-70.8*,-6.7%,0.6,-2.7%,?
CCN(CC)C(=O)c1[nH]cnc1C(=O)NCC(=O)OCc1ccccc1,-0.5%,44.9,13.7%,39.0*,-3.0%,6.7%
CC(C(O)c1ccccc1)N(C)CCOC(c1ccccc1)c1ccccc1 (stereo unspecified),·,·,·,-21.2,10.2%,·
CCc1nc2ccc(C(=O)NCc3cccs3)cn2c1N(C)Cc1nccs1,-0.6%,-21.4,-19.2%,-6.6,14.3%,6.1%
O=C(Cn1c(-c2cccs2)cc2ccccc21)N1CCN(c2ccc(Cl)cc2)CC1,10µM*,·,-24.3%,3.2,·,?
Cc1ccc(-n2nc(C)c3c2OC(N)=C(C#N)C3c2ccncc2)cc1 (stereo unspecified),-2.1%,0.0,-6.6%,-1.7,-7.4%,-12.7%
CCOC(=O)[C@]12CCC=C1N(Cc1ccc(Cl)cc1Cl)C(=O)[C@H](CC(=O)NCC1CCCCC1)C2,0.3%,-13.7,-0.4%,0.7,1.5%,?
CCn1c(C(=O)NCc2ccccc2Br)cc2oc3ccccc3c21,22.4µM*,·,-0.7%,41.9*,·,?
O=C(Nc1ccccc1N1CCCCC1)c1ccco1,0.0%,10.6,-12.6%,-1.3,-0.2%,11.2µM*
CCCCN(CC)CCCNC(=O)c1cc2c(-c3ccc(OC)c(OC)c3)nn(C)c2s1,-21.3%,-97.9*,?,-22.3,14.9%,?
CC1(C)Cc2cccc(OCC(=O)N3CCN(c4cccc(Cl)c4)CC3)c2O1,25.1µM*,-14.9,1.9%,2.8,5.4%,?
CN(Cc1ccccc1)S(=O)(=O)c1nnc(NC(=O)c2ccccc2Cl)s1,-0.1%,·,-1.2%,-18.9,·,-27.3%
Cc1cccc(-n2cnc3cc(C(=O)NCc4ccccc4Cl)ccc32)c1,-4.3%,·,?,-18.0,·,?
OCc1ccccc1OCCCN1CCC(Cc2ccccc2)CC1,·,-66.0*,-12.5%,-25.4,-0.1%,?
Cc1cc(Cl)ccc1NC(=O)CN1C(=O)CSc2ccc(S(=O)(=O)N3CCOCC3)cc21,-0.1%,-11.2,-20.9%,0.5,4.9%,11.2µM*
O=C1OCCN1C(=O)[C@H]1[C@H](c2ccc([N+](=O)[O-])cc2)C(c2ccccc2)=NN1c1ccc(Br)cc1,0.8%,8.0,-25.2%,-12.9,-2.3%,3.55µM*
COc1cc2oc(=O)cc(-c3ccc(-c4ccc(O)cc4)cc3)c2c(OC)c1OC,-14.7%,22.1,-21.5%,-7.2,-2.1%,-20.4%
CCCc1nn2c(=O)cc(COC(=O)c3ccc4c(c3)OCO4)nc2s1,-7.2%,·,8.6%,-2.4,·,12.0%
Cc1ccc(NC(=O)C2CCCN(S(=O)(=O)c3cccc4cccnc34)C2)c(C)c1 (stereo unspecified),-0.7%,·,-2.2%,13.9,·,-1.4%
SMILES,ClpP mod,DRD3 antagonist,HEK293 tox,DRD3 agonist,GLP1R ag,GLP-1R inv ag
O=C(CCc1cn(Cc2ccccc2Cl)c2ccccc12)NC1CCCCC1,-3.5%,·,-18.8%,9.7,·,10µM*
COc1ccccc1N1CCN(S(=O)(=O)c2cccs2)CC1,-1.4%,-6.9,18.4%,-1.4,29.3%,-9.0%
CCCCSCCCNC(=S)Nc1ccccc1C,·,-9.4,?,-5.2,14.3%,?
O=C1CSC(c2cn(-c3ccccc3)nc2-c2cc3ccccc3oc2=O)N1Cc1ccco1 (stereo unspecified),31.6µM*,-24.1,-11.9%,-1.5,0.9%,?
CN(C)c1ccc(C=C2SC(=S)N(Cc3ccco3)C2=O)cc1,0.6%,10.8,-14.6%,4.0,2.8%,-1.1%
COCCn1c(=S)[nH]c2cc(C(=O)NCc3ccccc3)ccc2c1=O,-0.8%,-65.9*,2.1%,-6.3,4.1%,-6.4%
O=C(/C=C/c1ccc2c(c1)OCO2)N1CCOCC1,?,43.3,-18.2%,1.0,-0.1%,0.5%
CCC1Nc2ncnc(N3CCOCC3)c2N(Cc2ccccc2)C1=O (stereo unspecified),-2.1%,-4.7,7.4%,-19.1,-0.8%,12.3%
CC(C)(C)c1ccc(/C=C/C(=O)c2ccc(NC3=NCCCS3)cc2)cc1,-3.7%,-21.7,-2.7%,-0.5,4.9%,?
Cc1cc(Cl)ccc1NC(=O)NC1CCN(S(=O)(=O)c2ccc(F)cc2)CC1,5.2%,15.7,?,-0.2,-5.0%,6.31µM*
CO[C@@H]1[C@@H](OC2OC(C)C(OC3CC(C)(O)C(O)C(C)O3)C(N(C)C)C2O)[C@@H](CC=O)C[C@@H](C)[C@@H](OC2CCC(N(C)C)C(C)O2)/C=C/C=C/C[C@@H](C)OC(=O)C[C@H]1OC(C)=O (stereo partly specified),·,·,·,·,-3.2%,·
CN(c1ccccc1)S(=O)(=O)c1cccc(NC(=O)CCNC(=O)c2ccco2)c1,245.3%,18.8,2.9%,-1.4,-1.3%,4.4%
CCCCN(CCCC)c1nc2ccccc2nc1C(C#N)C(=O)NCCCOC (stereo unspecified),-7.1%,-19.6,130.7%,2.5,0.8%,-13.7%
